Most compounds without a hit are left out; they make up all but 1.6% or so of the library.
KCNQ2 enhance: potentiators of rat KCNQ2 potassium channel | O88943 | CHO-K1 KCNQ2, FluxOR thallium flux fluorescence; hits give high values | B-score at 10 µM | 310,000 tested, 0.54% active | AID 2239;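 active means fluorescence ratio B-score at least 3 SD of library B-scores, with initial fluorescence B-score within 3 of them, cut at about 5.3 in these data; same plate scores as AID 2156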;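 further: B-score of peak minus minimum over baseline fluorescence ratio after K+ and Tl+ stimulus; positive B-score means potentiation of KCNQ2 with more thallium influx and brighter signal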
KCNQ2 block: blocks the rat KCNQ2 potassium channel; 310,000 tested, 1.1% active; B-score at 10 µM; CHO-K1 KCNQ2, FluxOR thallium flux, 20 min; hits give low values; AID 2156;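 active means fluorescence ratio B-score at most minus 3 library SDs, with starting brightness B-score within 2 library SDs, cut at about -5.5 in these data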
Kir21 conf inh: confirmation of mouse Kir2.1 potassium channel inhibitors; shares compounds with KCNQ2 enhance; 2,300 tested, 41% active; Kir2.1-expressing cells, FluxOR thallium flux fluorescence; hits give low values; Tl flux remaining, % of negative control (hits give low values), % at 10 µM;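 active means Primary-screen hit whose thallium flux fell at least 3 control SD below untreated wells in both duplicates, with normal baseline fluorescence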
Target sequence (P35561 whole entry, looked up): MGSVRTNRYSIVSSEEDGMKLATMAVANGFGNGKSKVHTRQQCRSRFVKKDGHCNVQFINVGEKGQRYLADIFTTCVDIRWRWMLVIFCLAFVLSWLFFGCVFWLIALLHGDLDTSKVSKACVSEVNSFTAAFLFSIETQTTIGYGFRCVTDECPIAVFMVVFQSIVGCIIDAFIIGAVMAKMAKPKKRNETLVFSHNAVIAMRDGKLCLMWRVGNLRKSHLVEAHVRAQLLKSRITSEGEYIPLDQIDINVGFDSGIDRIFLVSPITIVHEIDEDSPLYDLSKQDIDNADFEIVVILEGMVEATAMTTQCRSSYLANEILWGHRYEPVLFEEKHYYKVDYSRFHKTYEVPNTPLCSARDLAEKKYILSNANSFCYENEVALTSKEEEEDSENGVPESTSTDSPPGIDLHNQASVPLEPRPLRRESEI
HEK293 ctr: alters thallium flux in parental HEK293 cells, Kir2.1 counter-screen; FluxOR signal as % of negative control (100 = no effect), % at 10 µM; AID 2105; 2,300 tested, 19% active; shares compounds with KCNQ2 enhance; FluxOR thallium flux fluorescence; 0% = unstimulated blank wells;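 active means dye signal at least 3 control SD above or below untreated wells in both duplicates, raw fluorescence within 3, either direction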;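 further: percent is based on the flux ratio of peak minus minimum fluorescence over baseline F0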
CHO-K1 ctr: alters thallium flux in parental CHO-K1 cells, KCNQ2 counter-screen; shares compounds with KCNQ2 enhance; FluxOR thallium flux fluorescence; zero = vehicle mean+3SD, 100% = vehicle-minus-blank window; activity increase over 3SD of controls, % at 10 µM; 1,200 tested, 43% active;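 active means signal rise of at least 3 SD above the untreated control mean, in both duplicate wells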;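 further: counter screen of KCNQ2 potentiator hits so any rise reflects channel-independent effects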
KCNQ1 sel pot: human KCNQ1 counter-target activity of KCNQ2 potentiators. shares compounds with KCNQ2 enhance. CHO KCNQ1 stable, FluxOR thallium flux fluorescence; beyond 3SD, as % of vehicle-control signal. activation over 3SD threshold, % at 10 µM. 1,200 tested, 28% active. AID 2283;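 active means fluorescence ratio rise of at least 3 SD of vehicle wells above their mean, in both replicate wells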
KCNQ2 pot conf: rat KCNQ2 channel potentiator confirmation | shares compounds with KCNQ2 enhance | CHO-KCNQ2 cells, FluxOR thallium flux fluorescence | potentiation, less the hit threshold, % at 10 µM | 1,200 tested, 68% active;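 active means fluorescence ratio rising 3 SD or more over the vehicle control mean in both replicates, plus primary screen hit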;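 further: peak minus minimum thallium fluorescence divided by baseline after K/Tl stimulus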
Kir2-1 sel: tests whether KCNQ2 potentiators also affect mouse Kir2.1 | activity over 3SD threshold, % at 10 µM | shares compounds with KCNQ2 enhance | HEK293 Kir2.1, FluxOR thallium flux fluorescence | 1,200 tested, 2% active;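 active means fluorescence ratio rise of at least 3 SD above the vehicle-control mean, seen in both replicates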
KCNQ2 W236L pot: potentiates the retigabine-insensitive rat KCNQ2 W236L mutant channel. shares compounds with KCNQ2 enhance. CHO KCNQ2-W236L, automated patch clamp current. AID 2558. 940 tested, 10% active. current increase over 3SD of negative controls (%), hits give high values, % at 25 µM;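 active means current increase at least 3 SD of the untreated controls above them in both duplicate recordings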
Of the large screens only hits and unclear results are named; the others gave an inactive call (follow-up assays come after a bar, where shown).

NC(=O)C1CC(=O)N(c2ccc(OCc3ccc(Cl)cc3)cc2)C1 (configuration not stated)	none (no result: KCNQ2 enhance)
CC(NC(=O)C1CCN(C(=O)Nc2ccccc2)CC1)c1ccccc1 (configuration not stated)	none
Cc1cccc(CN2CCN(C(=O)CCc3nnc(C4CCCCC4)o3)CC2)c1	none (no result: KCNQ2 enhance)
COCCCNCCCCOc1c(Cl)cc(C)cc1Br	none (no result: KCNQ2 enhance) | Kir21 conf inh 43.5% | HEK293 ctr inactive
O=C1NC2(CCCc3ccccc32)C(=O)N1Cc1nnc(-c2ccccc2Br)o1 (configuration not stated)	none (no result: KCNQ2 enhance)
CCn1c(SC(C)C(=O)N2CCOCC2)nc2sc(C)c(C)c2c1=O (configuration not stated)	none
COCCn1c(SCC(=O)Nc2ncc(C)s2)nc2sc3c(c2c1=O)CCC3	none
COc1ccc(-c2[nH]ncc2CNC(C)c2ccccc2Cl)cc1F (configuration not stated)	none | Kir21 conf inh 60% | HEK293 ctr inactive
CCn1c(=O)c(C(=O)NCc2ccccn2)c(O)c2ccccc21	KCNQ2 enhance 18 | Kir21 conf inh inactive | HEK293 ctr inactive | CHO-K1 ctr inactive | KCNQ1 sel pot inactive | KCNQ2 pot conf 35 | Kir2-1 sel inactive | KCNQ2 W236L pot inactive
CN(C)CCCNC(=O)c1ccccn1	none
O=C(C1CC1)N1CCN(C(c2ccccc2)c2ccccc2)CC1	none (no result: KCNQ2 enhance)
CCN(c1cccc(C)c1)S(=O)(=O)c1ccc2c(c1)NC(=O)CS2	none (no result: KCNQ2 enhance) | Kir21 conf inh 62% | HEK293 ctr inactive
COc1cc(CNCc2ccccn2)ccc1OCc1ccc(Cl)cc1Cl	none (no result: KCNQ2 enhance) | Kir21 conf inh 26.0% | HEK293 ctr inactive
O=S(=O)(c1ccc(Cl)cc1)N1CCN(S(=O)(=O)N2CCCCCC2)CC1	none (no result: KCNQ2 enhance)
COc1ccc(C(=O)N(Cc2ccco2)Cc2cccs2)c(O)c1	none (no result: KCNQ2 enhance)
CC(C)c1cc(NCCOCCO)n2c(nc3ccccc32)c1C#N	none
Cc1cc(Cl)ccc1OCC(=O)NCCC(=O)O	none
Oc1ccc(COCc2ccccc2)c2cccnc12	KCNQ2 enhance 5.9 | Kir21 conf inh inactive | HEK293 ctr inactive | CHO-K1 ctr 15 | KCNQ1 sel pot inactive | KCNQ2 pot conf 1.0 | Kir2-1 sel inactive | KCNQ2 W236L pot inactive
C=CCn1c(SCC(C)=O)nc2scc(-c3ccco3)c2c1=O	none (no result: KCNQ2 enhance)
COc1ccc(N2CCN(C(=O)CSc3nnc(NC(=O)C4CCC4)s3)CC2)cc1	none (no result: KCNQ2 enhance)
O=C(NCCO)C1COc2ccccc2O1 (configuration not stated)	none
OCCN1CCN(C2Cc3cc(Cl)ccc3Sc3ccc(Cl)cc32)CC1 (configuration not stated) (tested in a mixture with another compound)	none (no result: KCNQ2 enhance)
COC(CNc1ccc([N+](=O)[O-])c(NCC(OC)OC)c1C#N)OC	none
CC(C)CC(O)(c1ccccc1)C(CN1CCOCC1)c1ccccc1 (configuration not stated)	none (no result: KCNQ2 enhance)
Cc1cc(S(=O)(=O)N2c3ccc(F)cc3CCC2C)ccc1-n1cnnn1 (configuration not stated)	none
CC(=O)c1cccc(N(CC(=O)NC2CCCC2)C(=O)c2csnn2)c1	none
C#CC(C)(C)NC(=O)c1sccc1Oc1ccc(F)cc1[N+](=O)[O-]	none (no result: KCNQ2 enhance)
C/C(=C/c1ccccc1)C(=O)N1CCN(c2ccccc2F)CC1	none (no result: KCNQ2 enhance)
CC(C)n1nc(C(=O)Nc2ccccc2N2CCOCC2)c2ccccc2c1=O	none (no result: KCNQ2 enhance)
O=C(CN1CCC(Cc2ccccc2)CC1)Nc1ccc2c(c1)OCCO2	KCNQ2 enhance 5.5 | CHO-K1 ctr inactive | KCNQ1 sel pot inactive | KCNQ2 pot conf 0.3 | Kir2-1 sel inactive | KCNQ2 W236L pot inactive
Fc1cccc(Cn2ccc(-c3ccc4c(c3)OCO4)n2)c1	none (no result: KCNQ2 enhance)
Cc1ccc(C)n1-n1c(C)nc2sc3c(c2c1=O)CCCCC3	none (no result: KCNQ2 enhance)
Nc1nccc(-c2ccc(-n3cccc3)cc2)n1	none
CC(Nc1cccnc1)=C(C#N)C#N	none (no result: KCNQ2 enhance)
COC(=O)CN(C)C(=O)c1ccc2nc(Cc3cccc(Cl)c3)oc2c1	none (no result: KCNQ2 enhance)
CC(Sc1ccc(Cl)cc1)C(=O)NCc1ccc2c(c1)OCO2 (configuration not stated)	KCNQ2 enhance 7.7 | Kir21 conf inh inactive | HEK293 ctr inactive | CHO-K1 ctr 81 | KCNQ1 sel pot 14 | KCNQ2 pot conf 3.7 | Kir2-1 sel inactive | KCNQ2 W236L pot inactive
COc1cccc(C(=O)CN(C(=O)c2ccc(Cl)cc2Cl)N2C(=O)c3ccccc3C2=O)c1	none
COC(=O)C1=C(C)N(Cc2ccccc2)C(=NCCCCO)N[C@H]1c1ccccc1	none (no result: KCNQ2 enhance)
N=c1c2c(-c3ccccc3)c(-c3ccccc3)n(Cc3ccccc3)c2ncn1CCCn1ccnc1	none (no result: KCNQ2 enhance) | Kir21 conf inh inactive | HEK293 ctr inactive
COC(=O)C1C(O)=C(C=NCc2ccccc2)C(=O)CC1(C)C (configuration not stated)	none (no result: KCNQ2 enhance)
Cc1cc([N+](=O)[O-])nn1CC(=O)N(C)C1CCCCC1	none (no result: KCNQ2 enhance)
CC1(c2ccccc2)NC(=O)N(CC(=O)N2CCN(S(=O)(=O)c3cccc([N+](=O)[O-])c3)CC2)C1=O (configuration not stated)	none
O=C(COc1ccc(Cl)cc1Cl)N/N=C/c1ccc(OC2OC(CO)C(O)C(O)C2O)cc1 (configuration not stated)	none (no result: KCNQ2 enhance)
O=C(Nc1ccccc1)Nc1ncc([N+](=O)[O-])s1	KCNQ2 enhance 7.81 | Kir21 conf inh inactive | HEK293 ctr inactive | CHO-K1 ctr inactive | KCNQ1 sel pot 90.2 | KCNQ2 pot conf 15.2 | Kir2-1 sel inactive | KCNQ2 W236L pot inactive
CSC(=S)N/N=C/c1ccc(Br)cc1	KCNQ2 enhance 7.11 | Kir21 conf inh inactive | HEK293 ctr 254.5% | CHO-K1 ctr inactive | KCNQ1 sel pot 38.7 | KCNQ2 pot conf inactive | Kir2-1 sel inactive
O=C(O)c1ccc2c(=O)n3c(nc2c1)/C(=C/c1ccc(Cl)c(Cl)c1)CC3	none
O=C(COc1c(Br)cc(Br)cc1Br)N/N=C/c1ccco1	KCNQ2 enhance 6.28 | Kir21 conf inh inactive | HEK293 ctr inactive | CHO-K1 ctr inactive | KCNQ1 sel pot inactive | KCNQ2 pot conf inactive | Kir2-1 sel inactive
CC1=C(C(=O)OCC2CCCCC2)C(c2cccc(O)c2)NC(=O)N1 (configuration not stated)	KCNQ2 enhance 17 | Kir21 conf inh inactive | HEK293 ctr inactive | CHO-K1 ctr inactive | KCNQ1 sel pot inactive | KCNQ2 pot conf 58 | Kir2-1 sel inactive | KCNQ2 W236L pot 34%
N=c1n(CCN2CCCCC2)c2ccccc2n1CC(O)c1ccc(Cl)c(Cl)c1 (configuration not stated)	none (no result: KCNQ2 enhance) | Kir21 conf inh 36% | HEK293 ctr 64%

Bioassay records as filed in PubChem BioAssay.
